Test results taken from ChEMBL document CHEMBL4513216, “Probing the Open Global Health Chemical Diversity Library for Multistage-Active Starting Points for Next-Generation Antimalarials” (ACS Infect Dis, 2020).
Hit rate of the full screen: of about 68,000 compounds, about 2,700 (4%) showed an effect of 50% or more. The sample holds strong results, similar compounds and a random draw of the others, so the mix is not that of the screen.

These compounds were tested on Plasmodium berghei (assay: Screen against P. berghei liver stage (PbLuc), transformed with Luciferase, at 2uM). Conditions: tested at 2 uM.
Format: functional, HepG2

Row | SMILES | INHIBITION [%]
1 | COc1ccc(OCc2cc(C(=O)N3CCSCC3)n[nH]2)c(Cl)c1 | 8.48
2 | COc1cccc(CC2(CO)CCCN(c3nccs3)C2)c1 (stereo not drawn) | 14.21
3 | CN(C)S(=O)(=O)N1CCC(c2ccncn2)CC1 | -5.42
4 | CCS(=O)(=O)N1CCc2c(CN(C)Cc3ccco3)cncc2C1 | -21.1
5 | CC(C)N1CCCC(Cc2nccnc2Cl)C1 (stereo not drawn) | -47.18
6 | CC(C)OCCCN(CC(=O)N1CCNCC1)C(=O)c1ccc(F)cc1 | -20.36
7 | COc1ccc(C(=O)C2CCCN(c3cc(N)ncn3)C2)c(C)c1 (stereo not drawn) | 16.32
8 | Cc1cc(C)n(CC2CCCN2C(=O)c2c[nH]c3ncccc23)n1 (stereo not drawn) | -1.56
9 | Cn1nnc2cc(C(=O)NS(=O)(=O)c3cccc(C#N)c3)ccc21 | -40.9
10 | O=C(C1CCOCC1)N1CCN(CC2CC2)c2ncccc2C1 | 51.27
11 | Nc1cc(O)nc(CCNC(=O)CC[C@@H]2CCCN3CCCC[C@H]23)n1 | 26.81
12 | COc1c(CNCCNC(=O)c2ccccc2F)c(C)nn1C | 67.69
13 | CCn1ncc(C(=O)NCCc2nc(-c3ccc(C)cc3)n[nH]2)c1C | -0.21
14 | O=C(CN1CC(c2ccccc2)CC1=O)N1CCC(c2ncc[nH]2)CC1 (stereo not drawn) | -63.6
15 | O=C(c1cccn1Cc1cccs1)N1CCSCC1 | 69.49
16 | Cc1cc(NC(=O)c2ccc(F)cc2Br)n(C)n1 | -0.9
17 | CCc1ccsc1C(=O)N1CCN(CC(O)CC)CC1 (stereo not drawn) | 56.67
18 | CN1CCCC[C@@H]2[C@H]1[C@@H](c1ccccc1)CCN2C(=O)c1cccnc1 | 51.57
19 | COc1cc(C)nc(N2CCN(C(=O)CCc3cscn3)CC2)n1 | -8.58
20 | CN1C[C@H]2CC[C@@H](C1)N(Cc1ccccc1OCCN1CCOCC1)C2 | 32.1
21 | Cn1ccnc1N1CCN(C(=O)Cc2ccc(Cl)cc2)CC1 | 29.05
22 | O=C(c1ccsc1)N1CCO[C@@H]2CN(Cc3nccs3)C[C@@H]2C1 | 41.28
23 | O=S(=O)(c1ccccc1F)N1CCCCC1c1cc[nH]n1 (stereo not drawn) | -16.62
24 | c1ncn(CC2CN(CCCOc3ccc4c(c3)OCO4)CCO2)n1 (stereo not drawn) | 53.98
25 | Cc1ccc2nc(CSCC(=O)Nc3nnc(C(C)C)s3)cc(=O)n2c1 | -3.16
26 | COc1ccc(C2CCCCCN2S(N)(=O)=O)cc1 (stereo not drawn) | -16.65
27 | OC(CN1CCN(CCOCC(F)(F)F)CC1)c1ccccc1 (stereo not drawn) | 25.35
28 | CCN1CCN(C(=O)c2[nH]c3ccccc3c2Cl)[C@H]2CS(=O)(=O)C[C@H]21 | 25.65
